How the values were obtained:
Experiment in all cases: DAPPL (digital affinity profiling via proximity ligation, sequencing); 10 mM Tris-HCl pH 7.5, 50 mM NaCl, 1 mM DTT, 4% glycerol, room temperature, 30 min; GST-TFs on glutathione beads, 16-mer random dsDNA library, 0.1% formaldehyde crosslink after washing; high values mean tight binding
[1] = target: T1, FEV (Homo sapiens, UniProt Q99581 1-238); details: protein: recombinant; tags: N-terminal GST; dsDNA, one strand shown
T1 sequence: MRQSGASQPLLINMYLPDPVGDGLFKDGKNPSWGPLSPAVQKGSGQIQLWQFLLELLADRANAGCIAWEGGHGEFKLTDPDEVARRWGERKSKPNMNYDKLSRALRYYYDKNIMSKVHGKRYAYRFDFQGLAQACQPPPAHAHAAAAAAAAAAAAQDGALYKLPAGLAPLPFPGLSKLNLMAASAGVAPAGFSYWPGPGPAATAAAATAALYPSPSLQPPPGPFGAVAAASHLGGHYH
Summary of the method: (§1)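 Binding signal is each hexamer's read frequency for a factor divided by its frequency in the tag-only sample. The factors were GST-fused human transcription factors from yeast, captured on glutathione beads, DNA-barcoded and pooled with that sample. Pools were incubated with 200 nmole of a random double-stranded 16-mer DNA library in Tris/NaCl/DTT/glycerol buffer at room temperature for 30 min, then washed, crosslinked with 0.1% formaldehyde, proximity-ligated with BsaI/T4 ligase (1 h, 37 °C), PCR-amplified and sequenced on an Illumina NextSeq500.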

[2] = target: ETV5 (Homo sapiens, UniProt P41161 1-510); details: protein: recombinant; tags: N-terminal GST; dsDNA, one strand shown
Summary of the method: as §1

[3] = target: HSF1 (Homo sapiens, UniProt Q00613 1-529); details: protein: recombinant; tags: N-terminal GST; chain copies: 3; dsDNA, one strand shown
Summary of the method: as §1

[4] = target: T2, SPIC (Homo sapiens, UniProt Q8N5J4 1-248); details: protein: recombinant; tags: N-terminal GST; dsDNA, one strand shown
T2 sequence: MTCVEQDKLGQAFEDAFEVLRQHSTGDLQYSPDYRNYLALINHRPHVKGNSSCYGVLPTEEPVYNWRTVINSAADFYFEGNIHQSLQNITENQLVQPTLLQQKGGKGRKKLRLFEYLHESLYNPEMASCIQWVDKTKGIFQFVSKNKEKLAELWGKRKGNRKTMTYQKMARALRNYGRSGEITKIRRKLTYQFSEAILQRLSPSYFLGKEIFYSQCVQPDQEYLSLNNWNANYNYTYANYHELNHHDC
Summary of the method: as §1

[5] = target: ELF4 (Homo sapiens, UniProt Q99607 1-663); details: protein: recombinant; tags: N-terminal GST; dsDNA, one strand shown
Summary of the method: as §1

[6] = target: T3, ELK4 (Homo sapiens, UniProt P28324-2 1-405); details: protein: recombinant; tags: N-terminal GST; dsDNA, one strand shown
T3 sequence: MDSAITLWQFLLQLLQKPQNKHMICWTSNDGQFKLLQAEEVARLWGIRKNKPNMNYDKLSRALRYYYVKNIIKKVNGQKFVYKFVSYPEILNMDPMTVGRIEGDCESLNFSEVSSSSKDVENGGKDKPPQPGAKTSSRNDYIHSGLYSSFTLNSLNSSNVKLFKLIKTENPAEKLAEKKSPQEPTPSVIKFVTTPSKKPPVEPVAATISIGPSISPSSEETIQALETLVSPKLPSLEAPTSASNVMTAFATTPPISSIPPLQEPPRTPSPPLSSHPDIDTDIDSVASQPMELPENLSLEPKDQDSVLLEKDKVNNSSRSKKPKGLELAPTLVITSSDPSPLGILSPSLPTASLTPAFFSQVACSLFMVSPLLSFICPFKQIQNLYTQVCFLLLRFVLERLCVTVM
Summary of the method: as §1

[7] = target: T4, ETV2 (Homo sapiens, UniProt O00321 1-342); details: protein: recombinant; tags: N-terminal GST; dsDNA, one strand shown
T4 sequence: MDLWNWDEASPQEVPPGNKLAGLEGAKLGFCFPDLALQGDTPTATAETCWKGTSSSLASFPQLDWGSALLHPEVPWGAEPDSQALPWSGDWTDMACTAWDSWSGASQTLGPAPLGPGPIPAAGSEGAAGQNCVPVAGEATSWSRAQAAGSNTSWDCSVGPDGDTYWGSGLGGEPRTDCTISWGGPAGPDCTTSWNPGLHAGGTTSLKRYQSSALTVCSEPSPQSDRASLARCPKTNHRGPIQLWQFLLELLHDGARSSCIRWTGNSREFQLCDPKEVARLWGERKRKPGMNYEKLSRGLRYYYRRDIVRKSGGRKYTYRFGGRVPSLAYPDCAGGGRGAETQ
Summary of the method: as §1

[8] = target: T5, ELF3 (Homo sapiens, UniProt P78545 1-371); details: protein: recombinant; tags: N-terminal GST; dsDNA, one strand shown
T5 sequence: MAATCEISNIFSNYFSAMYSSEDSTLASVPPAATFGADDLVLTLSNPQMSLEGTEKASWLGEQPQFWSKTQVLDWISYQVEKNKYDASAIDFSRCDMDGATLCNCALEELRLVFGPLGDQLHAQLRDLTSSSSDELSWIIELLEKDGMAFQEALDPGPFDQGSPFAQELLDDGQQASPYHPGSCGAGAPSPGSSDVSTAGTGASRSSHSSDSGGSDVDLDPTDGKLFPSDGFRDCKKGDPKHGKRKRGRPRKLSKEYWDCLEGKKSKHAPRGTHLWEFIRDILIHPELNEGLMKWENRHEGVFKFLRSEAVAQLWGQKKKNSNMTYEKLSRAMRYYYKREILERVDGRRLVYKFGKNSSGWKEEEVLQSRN
Summary of the method: as §1

[9] = target: CRX (Homo sapiens, UniProt O43186 1-299); details: protein: recombinant; tags: N-terminal GST; dsDNA, one strand shown
Summary of the method: as §1

[10] = target: ETV1 (Homo sapiens, UniProt P50549 1-477); details: protein: recombinant; tags: N-terminal GST; dsDNA, one strand shown
Summary of the method: as §1

[11] = target: T6, ERF (Homo sapiens, UniProt P50548 1-548); details: protein: recombinant; tags: N-terminal GST; dsDNA, one strand shown
T6 sequence: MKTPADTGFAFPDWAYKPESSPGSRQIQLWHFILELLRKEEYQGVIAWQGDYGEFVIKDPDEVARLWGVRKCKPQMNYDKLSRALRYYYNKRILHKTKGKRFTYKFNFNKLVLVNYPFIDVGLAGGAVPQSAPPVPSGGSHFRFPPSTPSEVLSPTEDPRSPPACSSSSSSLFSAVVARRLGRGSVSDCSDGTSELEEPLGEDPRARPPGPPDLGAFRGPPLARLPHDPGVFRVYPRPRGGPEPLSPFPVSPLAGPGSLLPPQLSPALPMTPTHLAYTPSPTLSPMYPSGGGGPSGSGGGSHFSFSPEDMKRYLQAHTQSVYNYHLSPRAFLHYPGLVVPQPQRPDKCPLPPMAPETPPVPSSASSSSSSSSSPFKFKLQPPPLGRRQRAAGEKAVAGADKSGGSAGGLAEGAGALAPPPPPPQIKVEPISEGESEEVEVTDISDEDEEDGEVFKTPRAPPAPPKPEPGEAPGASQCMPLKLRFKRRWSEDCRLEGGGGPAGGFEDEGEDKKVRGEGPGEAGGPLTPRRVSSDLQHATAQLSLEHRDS
Summary of the method: as §1

[12] = target: T7, ETV3L (Homo sapiens, UniProt Q6ZN32 1-361); details: protein: recombinant; tags: N-terminal GST; dsDNA, one strand shown
T7 sequence: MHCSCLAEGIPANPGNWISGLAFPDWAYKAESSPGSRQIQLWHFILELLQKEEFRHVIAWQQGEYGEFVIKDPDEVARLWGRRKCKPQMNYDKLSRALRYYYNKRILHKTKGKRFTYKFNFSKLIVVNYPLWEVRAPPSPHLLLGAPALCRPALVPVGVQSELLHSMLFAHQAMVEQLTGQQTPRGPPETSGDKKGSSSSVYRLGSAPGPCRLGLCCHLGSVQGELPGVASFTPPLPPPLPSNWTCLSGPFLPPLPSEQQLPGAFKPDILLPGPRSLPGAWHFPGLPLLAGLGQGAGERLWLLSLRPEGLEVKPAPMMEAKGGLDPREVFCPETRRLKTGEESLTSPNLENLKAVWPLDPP
Summary of the method: as §1

[13] = target: T8, ETS2 (Homo sapiens, UniProt P15036 1-469); details: protein: recombinant; tags: N-terminal GST; dsDNA, one strand shown
T8 sequence: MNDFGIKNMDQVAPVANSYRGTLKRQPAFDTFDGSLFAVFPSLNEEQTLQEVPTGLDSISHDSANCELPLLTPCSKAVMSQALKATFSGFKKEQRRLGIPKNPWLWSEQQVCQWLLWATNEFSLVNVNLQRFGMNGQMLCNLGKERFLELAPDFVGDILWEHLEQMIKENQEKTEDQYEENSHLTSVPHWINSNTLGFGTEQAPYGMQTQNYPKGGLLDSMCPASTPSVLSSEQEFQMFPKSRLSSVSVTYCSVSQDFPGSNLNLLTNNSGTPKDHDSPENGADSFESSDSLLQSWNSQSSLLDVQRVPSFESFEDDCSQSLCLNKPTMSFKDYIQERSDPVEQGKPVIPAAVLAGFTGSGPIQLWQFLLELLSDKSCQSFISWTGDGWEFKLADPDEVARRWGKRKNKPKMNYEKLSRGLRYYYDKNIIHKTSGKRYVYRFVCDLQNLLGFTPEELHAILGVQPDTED
Summary of the method: as §1

[14] = target: T9, SPDEF (Homo sapiens, UniProt O95238 1-335); details: protein: recombinant; tags: N-terminal GST; dsDNA, one strand shown
T9 sequence: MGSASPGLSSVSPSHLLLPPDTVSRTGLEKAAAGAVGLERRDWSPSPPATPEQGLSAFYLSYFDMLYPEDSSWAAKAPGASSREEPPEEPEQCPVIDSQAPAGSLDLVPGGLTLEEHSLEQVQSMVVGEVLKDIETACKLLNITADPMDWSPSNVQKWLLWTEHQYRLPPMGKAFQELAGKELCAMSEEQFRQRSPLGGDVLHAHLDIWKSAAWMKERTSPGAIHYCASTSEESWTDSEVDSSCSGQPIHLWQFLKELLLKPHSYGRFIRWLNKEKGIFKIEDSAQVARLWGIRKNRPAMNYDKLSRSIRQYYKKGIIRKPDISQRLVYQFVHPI
Summary of the method: as §1

[15] = target: T10, ETV7 (Homo sapiens, UniProt Q9Y603 1-341); details: protein: recombinant; tags: N-terminal GST; dsDNA, one strand shown
T10 sequence: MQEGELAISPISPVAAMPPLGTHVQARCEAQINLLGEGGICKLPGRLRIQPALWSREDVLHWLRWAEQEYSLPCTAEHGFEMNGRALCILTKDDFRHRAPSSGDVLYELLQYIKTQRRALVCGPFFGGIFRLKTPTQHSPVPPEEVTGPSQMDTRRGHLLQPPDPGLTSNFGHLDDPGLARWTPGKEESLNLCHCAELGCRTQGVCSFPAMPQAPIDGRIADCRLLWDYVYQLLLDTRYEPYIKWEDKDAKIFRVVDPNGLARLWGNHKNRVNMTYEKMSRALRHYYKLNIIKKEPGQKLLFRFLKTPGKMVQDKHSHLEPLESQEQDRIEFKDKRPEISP
Summary of the method: as §1

[16] = target: T11, ELF5 (Homo sapiens, UniProt Q9UKW6-2 1-255); details: protein: recombinant; tags: N-terminal GST; dsDNA, one strand shown
T11 sequence: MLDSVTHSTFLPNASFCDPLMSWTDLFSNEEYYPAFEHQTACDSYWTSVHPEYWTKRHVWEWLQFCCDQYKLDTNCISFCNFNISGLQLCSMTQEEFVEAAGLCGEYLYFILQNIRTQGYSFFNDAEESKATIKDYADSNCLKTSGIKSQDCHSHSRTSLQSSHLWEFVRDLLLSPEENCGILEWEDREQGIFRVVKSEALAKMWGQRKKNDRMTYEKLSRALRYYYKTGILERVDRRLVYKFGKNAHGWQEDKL
Summary of the method: as §1

[17] = target: T12, ETV3 (Homo sapiens, UniProt P41162-2 1-143); details: protein: recombinant; tags: N-terminal GST; dsDNA, one strand shown
T12 sequence: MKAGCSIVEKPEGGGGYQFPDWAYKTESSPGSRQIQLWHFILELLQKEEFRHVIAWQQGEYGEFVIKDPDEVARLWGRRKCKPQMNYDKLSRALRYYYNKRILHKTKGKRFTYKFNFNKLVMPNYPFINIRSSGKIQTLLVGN
Summary of the method: as §1

[18] = target: ETV6 (Homo sapiens, UniProt P41212 1-452); details: protein: recombinant; tags: N-terminal GST; dsDNA, one strand shown
Summary of the method: as §1

Sequence of ELF4 (Q99607 whole entry): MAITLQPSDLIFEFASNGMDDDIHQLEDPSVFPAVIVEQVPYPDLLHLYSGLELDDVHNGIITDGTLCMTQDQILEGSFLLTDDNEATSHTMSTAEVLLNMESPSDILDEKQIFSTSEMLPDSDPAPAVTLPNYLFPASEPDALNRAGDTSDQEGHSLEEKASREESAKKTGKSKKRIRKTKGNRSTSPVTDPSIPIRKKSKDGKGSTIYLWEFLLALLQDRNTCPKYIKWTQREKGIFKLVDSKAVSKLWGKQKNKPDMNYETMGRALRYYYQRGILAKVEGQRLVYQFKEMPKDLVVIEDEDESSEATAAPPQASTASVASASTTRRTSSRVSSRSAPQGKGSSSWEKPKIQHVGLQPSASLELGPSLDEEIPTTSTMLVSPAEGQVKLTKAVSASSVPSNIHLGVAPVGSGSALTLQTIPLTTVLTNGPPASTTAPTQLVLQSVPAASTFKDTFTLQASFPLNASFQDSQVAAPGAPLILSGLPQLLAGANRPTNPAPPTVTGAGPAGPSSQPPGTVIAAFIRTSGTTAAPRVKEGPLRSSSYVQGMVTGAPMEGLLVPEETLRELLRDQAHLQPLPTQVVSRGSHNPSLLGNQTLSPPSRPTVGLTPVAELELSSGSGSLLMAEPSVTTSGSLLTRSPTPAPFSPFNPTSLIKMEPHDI
Sequence of ETV1 (P50549 whole entry): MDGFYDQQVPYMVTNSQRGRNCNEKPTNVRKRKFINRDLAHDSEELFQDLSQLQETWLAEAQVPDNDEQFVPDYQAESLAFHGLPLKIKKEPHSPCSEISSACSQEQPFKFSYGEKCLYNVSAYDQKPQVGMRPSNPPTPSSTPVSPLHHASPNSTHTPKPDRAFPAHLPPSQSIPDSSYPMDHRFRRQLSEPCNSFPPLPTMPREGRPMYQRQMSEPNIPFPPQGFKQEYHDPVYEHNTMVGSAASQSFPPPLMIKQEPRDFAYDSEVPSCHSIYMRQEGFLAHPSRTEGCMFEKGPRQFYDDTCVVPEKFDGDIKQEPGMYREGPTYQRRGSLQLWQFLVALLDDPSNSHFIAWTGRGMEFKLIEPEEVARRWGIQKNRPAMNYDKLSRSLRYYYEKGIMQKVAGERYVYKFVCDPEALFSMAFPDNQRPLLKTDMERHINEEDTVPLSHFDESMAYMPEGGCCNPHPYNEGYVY
Sequence of ETV6 (P41212 whole entry): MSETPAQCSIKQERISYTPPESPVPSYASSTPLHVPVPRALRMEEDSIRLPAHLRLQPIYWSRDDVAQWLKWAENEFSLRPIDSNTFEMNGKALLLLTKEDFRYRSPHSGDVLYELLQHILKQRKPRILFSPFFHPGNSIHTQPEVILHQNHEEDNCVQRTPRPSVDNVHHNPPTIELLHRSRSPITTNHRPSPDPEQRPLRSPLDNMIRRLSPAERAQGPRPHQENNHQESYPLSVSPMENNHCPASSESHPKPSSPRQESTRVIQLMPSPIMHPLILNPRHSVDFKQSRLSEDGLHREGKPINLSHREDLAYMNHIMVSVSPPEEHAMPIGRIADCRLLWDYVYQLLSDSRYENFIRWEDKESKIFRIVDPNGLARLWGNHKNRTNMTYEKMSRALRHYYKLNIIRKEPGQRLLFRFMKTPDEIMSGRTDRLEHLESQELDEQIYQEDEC
Sequence of ETV5 (P41161 whole entry): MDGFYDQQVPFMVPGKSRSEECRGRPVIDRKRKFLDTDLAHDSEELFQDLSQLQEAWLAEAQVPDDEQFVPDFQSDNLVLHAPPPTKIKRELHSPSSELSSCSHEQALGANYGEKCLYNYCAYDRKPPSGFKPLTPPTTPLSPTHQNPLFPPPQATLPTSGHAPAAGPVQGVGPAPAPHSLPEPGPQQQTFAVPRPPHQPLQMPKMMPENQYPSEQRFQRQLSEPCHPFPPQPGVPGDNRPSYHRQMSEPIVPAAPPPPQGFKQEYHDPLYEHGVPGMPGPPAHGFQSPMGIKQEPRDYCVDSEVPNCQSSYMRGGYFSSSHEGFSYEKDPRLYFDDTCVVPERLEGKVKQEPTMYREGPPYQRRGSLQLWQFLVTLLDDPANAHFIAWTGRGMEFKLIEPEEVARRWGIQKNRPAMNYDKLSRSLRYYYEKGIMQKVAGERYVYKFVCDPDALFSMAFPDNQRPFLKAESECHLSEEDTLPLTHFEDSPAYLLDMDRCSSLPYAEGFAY
Sequence of CRX (O43186 whole entry): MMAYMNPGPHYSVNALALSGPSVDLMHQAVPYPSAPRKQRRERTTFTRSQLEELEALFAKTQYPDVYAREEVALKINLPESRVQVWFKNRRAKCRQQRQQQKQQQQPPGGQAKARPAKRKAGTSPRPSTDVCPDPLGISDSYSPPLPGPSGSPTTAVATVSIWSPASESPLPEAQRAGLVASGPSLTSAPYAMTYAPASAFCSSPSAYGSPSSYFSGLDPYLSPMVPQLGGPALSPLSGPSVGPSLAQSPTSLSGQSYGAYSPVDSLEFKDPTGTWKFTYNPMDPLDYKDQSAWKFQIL
Sequence of HSF1 (Q00613 whole entry): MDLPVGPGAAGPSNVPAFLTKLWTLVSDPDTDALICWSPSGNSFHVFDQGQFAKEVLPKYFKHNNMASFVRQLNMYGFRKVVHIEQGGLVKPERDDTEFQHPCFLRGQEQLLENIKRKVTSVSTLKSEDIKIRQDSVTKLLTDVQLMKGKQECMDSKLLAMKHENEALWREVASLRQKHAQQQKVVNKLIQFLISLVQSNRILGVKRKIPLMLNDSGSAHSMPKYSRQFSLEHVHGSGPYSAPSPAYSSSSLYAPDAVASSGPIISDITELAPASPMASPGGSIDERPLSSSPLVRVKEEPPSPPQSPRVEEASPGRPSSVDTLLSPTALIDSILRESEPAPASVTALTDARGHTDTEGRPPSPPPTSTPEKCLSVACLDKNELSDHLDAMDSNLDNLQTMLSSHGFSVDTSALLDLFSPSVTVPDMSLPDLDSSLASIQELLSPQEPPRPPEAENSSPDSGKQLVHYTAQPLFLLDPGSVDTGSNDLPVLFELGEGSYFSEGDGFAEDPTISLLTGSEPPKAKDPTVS

Sequence	binding signal [1]	binding signal [2]	binding signal [3]	binding signal [4]	binding signal [5]	binding signal [6]	binding signal [7]	binding signal [8]	binding signal [9]	binding signal [10]	binding signal [11]	binding signal [12]	binding signal [13]	binding signal [14]	binding signal [15]	binding signal [16]	binding signal [17]	binding signal [18]
ACTTGT	1.28 fold enrichment (6-mer frequency, TF over GST control)	1.21 fold enrichment (6-mer frequency, TF over GST control)	1.12 fold enrichment (6-mer frequency, TF over GST control)	1.08 fold enrichment (6-mer frequency, TF over GST control)	1.37 fold enrichment (6-mer frequency, TF over GST control)	1.36 fold enrichment (6-mer frequency, TF over GST control)	1.31 fold enrichment (6-mer frequency, TF over GST control)	1.16 fold enrichment (6-mer frequency, TF over GST control)	1.1 fold enrichment (6-mer frequency, TF over GST control)	1.29 fold enrichment (6-mer frequency, TF over GST control)	1.28 fold enrichment (6-mer frequency, TF over GST control)	1.23 fold enrichment (6-mer frequency, TF over GST control)	1.36 fold enrichment (6-mer frequency, TF over GST control)	1.22 fold enrichment (6-mer frequency, TF over GST control)	1.2 fold enrichment (6-mer frequency, TF over GST control)	1.28 fold enrichment (6-mer frequency, TF over GST control)	1.36 fold enrichment (6-mer frequency, TF over GST control)	1.32 fold enrichment (6-mer frequency, TF over GST control)
ACGGCT	1.2 fold enrichment (6-mer frequency, TF over GST control)	1.13 fold enrichment (6-mer frequency, TF over GST control)	1.13 fold enrichment (6-mer frequency, TF over GST control)	1.1 fold enrichment (6-mer frequency, TF over GST control)	1.1 fold enrichment (6-mer frequency, TF over GST control)	1.14 fold enrichment (6-mer frequency, TF over GST control)	1.07 fold enrichment (6-mer frequency, TF over GST control)	1.13 fold enrichment (6-mer frequency, TF over GST control)	1.36 fold enrichment (6-mer frequency, TF over GST control)	1.05 fold enrichment (6-mer frequency, TF over GST control)	1.16 fold enrichment (6-mer frequency, TF over GST control)	1.23 fold enrichment (6-mer frequency, TF over GST control)	1.19 fold enrichment (6-mer frequency, TF over GST control)	1.18 fold enrichment (6-mer frequency, TF over GST control)	1.03 fold enrichment (6-mer frequency, TF over GST control)	1.07 fold enrichment (6-mer frequency, TF over GST control)	1.11 fold enrichment (6-mer frequency, TF over GST control)	1.16 fold enrichment (6-mer frequency, TF over GST control)

Source: publication PMC7862700, “An all-to-all approach to the identification of sequence-specific readers for epigenetic DNA modifications on cytosine”
